DT40 TDP1 CPT: growth inhibition of DT40 Tdp1-/-;hTDP1 cells with camptothecin (screen for TDP1 inhibitors). chicken DT40 Tdp1-/-;hTDP1 cells + 20 nM CPT, ATP luminescence, 48 h. AID 686979. 12% of 420,000 active. Potency, µM (series often up to 46.2 µM), most hits filed as inhibitors; also: nearly all actives have a fitted effect of over 55% in size
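Cell growth measured by CellTiter-Glo luminescence after a minimum 48 h, 37 C compound exposure with 20 nM CPT in Tdp1-knockout DT40 cells stably expressing hTDP1, seeded 400/well; qHTS titration format.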
TDP1 cell noCPT: qHTS for Inhibitors of human tyrosyl-DNA phosphodiesterase 1 (TDP1): qHTS in cells in absence of CPT; DT40 Tdp1-/- hTDP1 cells, no CPT, ATP luminescence, 48 h; Potency, µM (top dose mostly 46.2 µM), usual class: inhibitors; 15% of 420,000 active; AID 686978, 2013; also: nearly all actives have a fitted effect of over 55% in size
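Chicken DT40 Tdp1-/- cells complemented with human TDP1, screened without camptothecin (DMSO vehicle only), 400 cells/well. Compounds pin-transferred, cells incubated at 37 °C for at least 48 hr. Growth read as ATP-dependent luminescence (CellTiter-Glo, 30 min at RT).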
uPA generation: blocks generation of uPA at the cell surface. cell surface uPA generation assay, qHTS. Potency, µM (titrated, usually from 38.3 µM), usual class: inhibitors. AID 540303. 0.31% of 330,000 active; active = well fitted inhibition curve with a large enough effect; inconclusive = small, poorly fitted or top-dose-only effect; inactive = no such curve, though single readings can be large or run the other way; tested in mouse RAW 264.7 cells; also: nearly all actives have a fitted effect of over 55% in size
HT1080-NT tox: kills 2HG-producing HT-1080-NT fibrosarcoma cells; HT-1080-NT fibrosarcoma viability, CellTiter-Glo ATP luminescence, 48 h; Potency, µM (highest dose often 46.1 µM), hits mostly cytotoxic; 1.6% of 360,000 active;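 also: NT is the 2HG producing partner of a matched IDH1 knockdown line; nearly all actives have a fitted effect of over 55% in size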
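HT-1080-NT fibrosarcoma cells (2HG-overproducing), 750 cells/well in RPMI with 5% FBS, dosed after 2 h and incubated 48 h at 37C. CellTiter-Glo luminescence normalized to DMSO and no-cell wells; concentration-response curves fitted and classed.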
HT1080 IDH1KD tx: toxicity to HT-1080 IDH1 knockdown cells (counter line); Potency, µM (titrated, usually from 46.1 µM), most hits filed as cytotoxic; HT-1080 IDH1 knockdown viability, ATP luminescence, 48 h; 2% of 360,000 active
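In this qHTS, HT-1080 cells depleted of IDH1 are exposed for 48 h at 37 °C to compound titrations. Toxicity is scored from CellTiter-Glo luminescence, with DMSO as full viability and medium alone as none.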
IL1B secr inh: blocks inflammasome-driven IL-1 beta release | activity change, % at 57.5 µM | 4.7% of 360,000 active | THP-1 LPS/ATP IL-1B secretion, AlphaLISA, 16 h; hits give low values; in the data active = activity change below about -50%; inconclusive = mostly about -30% to -49%
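Secreted IL-1B measured by AlphaLISA bead assay after 16 h compound exposure of THP-1 cells; compounds (final up to 57.5 uM) added 1 h before LPS (250 ng/mL) and ATP (1.25 mM) stimulation; lower signal means less secretion.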
Of the large screens only hits and unclear results are named; the others gave an inactive call. Only some compounds are listed: those with a hit (about 19% of all), similar ones and a draw of the others. Unless noted, calls follow the shape of the dose curve; as a rule, active = well fitted curve in the direction sought with a large enough effect; inconclusive = small, poorly fitted or top-dose-only effect, or another doubt; inactive = no such curve, though single readings can be large; an effect the other way counts as inactive or inconclusive.

CCOc1ccccc1NC(=O)CC1Nc2cc(C)c(C)cc2NC1=O (centres undefined)	DT40 TDP1 CPT 18µM, TDP1 cell noCPT inconclusive
COc1ccc(NC(=O)c2cc(S(=O)(=O)N3CCCCC3)c[nH]2)cc1Cl	none
CC(C)(CNCc1ccccc1)NS(=O)(=O)c1ccc(Cl)cc1	DT40 TDP1 CPT inconclusive, TDP1 cell noCPT inconclusive
CC(C)(C)NS(=O)(=O)c1cc(C(=O)Nc2sccc2C#N)ccc1Cl	DT40 TDP1 CPT 16.4µM, TDP1 cell noCPT 11.6µM, HT1080-NT tox inconclusive, HT1080 IDH1KD tx inconclusive
O=c1[nH]c(CSc2nc(-c3ccccc3)cs2)nc2ccccc12	DT40 TDP1 CPT inconclusive, TDP1 cell noCPT inconclusive
CC(C)NC(=O)c1cn(C2CCCN(C(=O)c3cc4ccccc4oc3=O)C2)nn1 (centres undefined)	none (no result: uPA generation, HT1080-NT tox, HT1080 IDH1KD tx, IL1B secr inh)
CCC(=O)Nc1cccc(C(=O)/C=C/c2cccs2)c1	DT40 TDP1 CPT inconclusive, TDP1 cell noCPT 21µM, uPA generation inconclusive, IL1B secr inh -95
CCn1c(=O)c(CCC(=O)N2CCOCC2)c(C)c2c(C)nn(-c3ccccc3)c21	DT40 TDP1 CPT inconclusive, TDP1 cell noCPT 20.6µM, IL1B secr inh inconclusive
Nc1nc(Cl)nc2c1ncn2[C@@H]1O[C@H](CO)[C@@H](O)[C@@H]1F	DT40 TDP1 CPT 0.0021µM, TDP1 cell noCPT 0.0021µM (no result: uPA generation, HT1080-NT tox, HT1080 IDH1KD tx, IL1B secr inh)
O=C(/C=C/c1cccnc1)c1cccc(O)c1	DT40 TDP1 CPT 2.9µM, TDP1 cell noCPT 2.9µM, HT1080-NT tox 21µM, HT1080 IDH1KD tx inconclusive
COc1ccccc1CNc1nc(NCCOc2ccccc2Cl)c2sccc2n1	DT40 TDP1 CPT 10.3µM, TDP1 cell noCPT 11.6µM, HT1080-NT tox 23.1µM, HT1080 IDH1KD tx inconclusive, IL1B secr inh -85.6 (no result: uPA generation)
Cc1cc(NC(=O)CSCC(=O)N(C)Cc2c(F)cccc2Cl)no1	none
COc1cccc(C(=O)CN2C3=NCCCN3c3ccccc32)c1	DT40 TDP1 CPT 21µM, TDP1 cell noCPT 21µM
COc1cccc(N(C(=O)c2snc(C(N)=O)c2N)C(C(=O)NCC2CCCO2)c2cccs2)c1 (centres undefined)	DT40 TDP1 CPT inconclusive, TDP1 cell noCPT 16.4µM
COc1ccc2nc(C)cc(N3CCN(S(=O)(=O)c4ccccc4F)CC3)c2c1	DT40 TDP1 CPT inconclusive, TDP1 cell noCPT 3.26µM, IL1B secr inh inconclusive
Cc1cccc(NC(=O)Cn2c(=O)n(Cc3ccccc3)c(=O)c3sc4ccccc4c32)c1	none (no result: uPA generation, HT1080-NT tox, HT1080 IDH1KD tx, IL1B secr inh)
C(=N\Nc1nc2ccccc2[nH]1)/c1cccs1	DT40 TDP1 CPT inconclusive, TDP1 cell noCPT inconclusive, IL1B secr inh -71
O=C(CCCCn1c(=O)c2ccccc2n(CC(=O)Nc2cccc(F)c2)c1=O)NCc1ccccc1Cl	none (no result: uPA generation, HT1080-NT tox, HT1080 IDH1KD tx, IL1B secr inh)
O=S(=O)(Nc1ncccn1)c1ccccc1	DT40 TDP1 CPT inconclusive, TDP1 cell noCPT 16µM
COc1ccccc1C(CC(=O)Nc1ccc(Cl)cc1)c1ccc(OC(C)C)cc1 (centres undefined)	DT40 TDP1 CPT 16µM, TDP1 cell noCPT inconclusive
O=C(Nc1cccc(C(=O)N2CCCC2)c1)C1CCCCC1	none
N=c1n(CCN2CCCCC2)c2ccccc2n1CC(=O)c1cccc([N+](=O)[O-])c1	DT40 TDP1 CPT inconclusive, TDP1 cell noCPT 18µM
Cc1c(Cl)cccc1NC(=O)CC1Oc2ccccc2NC1=O (centres undefined)	none

Screening results: PubChem BioAssay, National Center for Advancing Translational Sciences (NCATS)
